# Screening data deposited in PubChem BioAssay by National Center for Advancing Translational Sciences (NCATS).
# TDP1 block: blocks human tyrosyl-DNA phosphodiesterase 1. Q9NUW8. recombinant TDP1, AlphaScreen DNA substrate cleavage. Potency, µM (top dose mostly 130 µM), without a hit: top-dose activity change, negative = inhibition, actives largely listed as inhibitors. actives 0.28% (n = 350,000). AID 485290; also: potency is read from the fitted curve at half-maximal effect; nearly all actives have a fitted effect of over 40% in size
#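 Recombinant human Tdp1 (E. coli-expressed, 1 nM final) preincubated with compounds 15 min at room temperature, then 5'-biotin/3'-phosphotyrosine-FITC DNA substrate (15 nM final) added for 5 min. AlphaScreen beads (10 ug/ml final) added 10 min; cleavage lowers signal.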
# TDP1 cell noCPT: qHTS for Inhibitors of human tyrosyl-DNA phosphodiesterase 1 (TDP1): qHTS in cells in absence of CPT; AID 686978, 2013; actives 15% (n = 420,000); Potency, µM (top dose mostly 46.2 µM), inactives show top-dose activity change, negative = growth inhibition, usual class: inhibitors; DT40 Tdp1-/- hTDP1 cells, no CPT, ATP luminescence, 48 h; also: potency is read from the fitted curve at half-maximal effect; nearly all actives have a fitted effect of over 55% in size
#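 Growth of hTDP1-complemented DT40 Tdp1-knockout cells is measured by ATP luminescence after at least 48 hr compound exposure at 37 °C, with DMSO substituting for the 20 nM CPT used in the parallel screen.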
# CtBP-E1A blk: inhibitors of CtBP/E1A interaction. actives 0.49% (n = 340,000). AlphaScreen GST-E1A/His-CtBP binding, 1536-well; active compounds read low. activity change, % (test concentration not listed). AID 651724; in the data active = activity change below about -65%; inconclusive = mostly about -30% to -63%
#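 Protein mix (5X: 125 nM each GST-E1A, His-CtBP) was incubated with pinned compound 2 h at 37 deg C in dark, in 50 mM Tris pH 8.0 buffer with 300 mM NaCl. Glutathione donor and nickel acceptor beads followed; AlphaScreen signal read after 1 h.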
# DT40 TDP1 CPT: DT40-hTDP1 cell growth loss with CPT; chicken DT40 Tdp1-/-;hTDP1 cells + 20 nM CPT, ATP luminescence, 48 h; Potency, µM (series often up to 46.2 µM), for inactives: top-dose activity change, negative = growth inhibition, actives largely listed as inhibitors; actives 12% (n = 420,000); also: potency is read from the fitted curve at half-maximal effect; nearly all actives have a fitted effect of over 55% in size
#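 Chicken DT40 Tdp1-/- cells complemented with human TDP1, 400 cells/well, exposed to compounds plus 20 nM camptothecin for at least 48 h at 37 C; viability read as ATP content by CellTiter-Glo luminescence.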
# IL1B secr inh: inhibitors of inflammasome signaling (IL-1 beta secretion); THP-1 LPS/ATP IL-1B secretion, AlphaLISA, 16 h; active compounds read low; activity change, % at 57.5 µM; actives 4.7% (n = 360,000); in the data active = activity change below about -50%; inconclusive = mostly about -30% to -49%
#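 THP-1 cells pretreated 1 hr with compounds (up to 57.5 uM final), then stimulated with LPS (250 ng/mL final) plus ATP (1.25 mM final); secreted IL-1B measured by AlphaLISA after 16 hr, decreased signal indicating inhibition.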
# Six1-Eya2 blk: Six1/Eya2 interaction inhibition; AID 651725; actives 0.56% (n = 360,000); AlphaScreen GST-Six1/His-Eya2 binding, biochemical; active compounds read low; activity change, % (concentration not given with the values); Q15475+O00167; in the data active = activity change below about -65%; inconclusive = mostly about -30% to -63%
# Target sequence (O00167 whole entry, looked up): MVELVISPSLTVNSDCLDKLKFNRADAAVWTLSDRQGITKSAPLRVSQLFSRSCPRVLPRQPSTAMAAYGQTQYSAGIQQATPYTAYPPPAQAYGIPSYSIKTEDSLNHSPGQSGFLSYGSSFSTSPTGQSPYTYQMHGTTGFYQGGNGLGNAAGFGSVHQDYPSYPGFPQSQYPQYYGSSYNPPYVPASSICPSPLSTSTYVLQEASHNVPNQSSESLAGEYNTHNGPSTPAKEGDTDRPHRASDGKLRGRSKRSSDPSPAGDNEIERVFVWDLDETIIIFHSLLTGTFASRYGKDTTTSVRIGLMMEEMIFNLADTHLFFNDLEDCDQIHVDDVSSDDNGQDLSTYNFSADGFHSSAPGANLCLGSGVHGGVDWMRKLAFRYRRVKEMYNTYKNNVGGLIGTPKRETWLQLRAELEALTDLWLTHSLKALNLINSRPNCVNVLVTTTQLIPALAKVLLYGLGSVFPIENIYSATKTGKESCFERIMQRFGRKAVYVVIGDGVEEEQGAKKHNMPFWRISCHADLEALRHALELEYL
# Target sequence (Q15475 whole entry, looked up): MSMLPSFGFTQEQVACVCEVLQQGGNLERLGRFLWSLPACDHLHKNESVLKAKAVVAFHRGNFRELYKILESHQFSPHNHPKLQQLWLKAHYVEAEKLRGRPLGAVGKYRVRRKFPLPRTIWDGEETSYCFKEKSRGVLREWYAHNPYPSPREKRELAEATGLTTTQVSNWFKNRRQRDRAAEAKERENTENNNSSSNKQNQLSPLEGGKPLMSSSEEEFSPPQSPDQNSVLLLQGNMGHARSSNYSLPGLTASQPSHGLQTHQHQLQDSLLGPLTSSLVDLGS
#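 GST-Six1 + His-Eya2 (5X stock: 250/500 nM); Tris pH 8.0, 300 mM NaCl, 0.05% BSA, 0.02% Tween 20; GSH donor/Ni acceptor beads; 1 h 37 °C dark; AlphaScreen readout.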
# Numbers without * were called inactive; i = inactive; ? = inconclusive; nt = no result given; ! = not confirmed by another sample; [ ] = another dose, or the depositor's remark. Sampled rows, rich in hits. Any-hit rate of the full collection: about 18%. Unless noted, calls follow the shape of the dose curve; as a rule, active = well fitted curve in the direction sought with a large enough effect; inconclusive = small, poorly fitted or top-dose-only effect, or another doubt; inactive = no such curve, though single readings can be large; an effect the other way counts as inactive or inconclusive. % is scaled to controls: 0 for no effect and ±100 for the full control effect.
SMILES,TDP1 block,TDP1 cell noCPT,CtBP-E1A blk,DT40 TDP1 CPT,IL1B secr inh,Six1-Eya2 blk
CCc1ccc(C2C(C(=O)Nc3ccccc3OC)=C(C)Nc3nc(SCc4ccccc4)nn32)cc1 (centres undefined),3%,3.7µM*,nt,4.1µM*,nt,nt
CCOC(=O)c1[nH]ncc1CN1CCCC(C(=O)c2cccc(Cl)c2)C1 (centres undefined),nt,0%,3,-13%,25,-1
O=c1c2ccccc2nc(-c2ccc(-c3ccccc3)cc2)n1-c1ccncc1,9%,21µM*,-8,?,-19,-10
Cn1c(CCCC(=O)O)nc2cc(N(CCCl)CCCl)ccc21,nt,19µM*,nt,?,nt,nt
CCCCn1c(-c2nonc2NC(=O)c2ccccc2Cl)nc2ccccc21,nt,23µM*,nt,10µM*,19,8
COC1C(C)OC(OC2CC(C)(O)Cc3cc4c(c(O)c32)C(=O)c2c(O)cc3c(c2C4=O)OC2OC3(C)C(O)C(N(C)C)C2O)C(OC)C1(C)OC (centres undefined),nt,0.12µM*,-3,0.082µM*,-99*,-14
COC(=O)C1=C(c2ccccc2)C[C@@H]2CC[C@H]1N2C(=O)NCc1ccc(C(F)(F)F)cc1,nt,?,0,?,-23,-5
C[C@@H](NC(=O)C[C@@H]1C[C@@H]2c3cc(NS(=O)(=O)c4ccc(F)cc4)ccc3O[C@@H]2[C@@H](CO)O1)c1ccccc1,nt,?,3,?,14,-3
C(#CCN1CCOCC1)COC/C=C/c1ccccc1,2%,-6%,0,3%,-2,5
COc1ccc(C(=O)Oc2c(CN3CCOCC3)cc(Cl)c3cccnc23)cc1OC,4%,5.6µM*,-1,5µM*,0,-11
O=C1NCN(c2ccccc2)C12CCN(CCCOc1ccc(F)cc1)CC2,10%,23µM*,nt,?,nt,nt
Cn1cc(/C=C(\C(=O)O)C(C(=O)O)=C2CCCCC2)c2ccccc21,0%,15µM*,8,23µM*,40,0
Cc1ccc2[nH]c3c(c2c1)CN(C(=O)CN1C[C@H]2C[C@@H](C1)c1cccc(=O)n1C2)CC3,nt,-16%,26,-19%,19,16
CN1CCc2nc(SCc3ccccc3Br)c(C#N)cc2C1,-3%,18µM*,nt,?,-17,-5
CC(=NCCc1c[nH]c2ccccc12)c1c(O)n(Cc2ccccc2)c(=O)[nH]c1=O,3%,8.2µM*,0,7.3µM*,?,-7
COC1=C(C)C(=O)C2=C(C1=O)C(CO)N1C(C#N)C3CC4C(C1C2N1CCOC41)N3C (centres undefined),nt,0.15µM*,-11,0.052µM*,-103*,2
O=C(c1cc(F)ccc1F)C1CCCN(Cc2cccc(Cl)c2)C1 (centres undefined),nt,?,nt,-19%,17,22
Cc1cccc(NC(=O)CSc2ccc(-c3ccco3)nn2)c1,2%,29µM*,0,?,0,-9
CC(=O)OC1C2C(OC(=O)Cc3ccccc3)C(C)CC2(OC(C)=O)C(=O)/C(C)=C/C2C(CC[C@@]13CO3)C2(C)C (some centres undefined),-5%[56.1 µM],-2%,nt,17%,nt,nt
CCOc1ccc(CN(CCc2ccc3c(c2)OCO3)Cc2ccc(CC)cc2)cc1,-10%[12.3 µM],?,nt,?,nt,nt
COc1ccc(-c2nn(-c3ccccc3)cc2C(=O)N2c3ccc(C)cc3C3CN(C)CCC32)cc1 (centres undefined),1%,26µM*,-8,?,?,-18
Cn1c(O)c(C(c2ccccn2)c2c(O)n(C)c(=S)n(C)c2=O)c(=O)n(C)c1=S,nt,-3%,-29,15%,12,?
CCCOP(=O)(OCCC)c1nc(-c2ccccc2)oc1NCc1ccccc1,-5%,?,20,23µM*,-116*,10
COC(=O)C1=C(c2cccc3c2S(=O)(=O)c2ccccc2-3)C[C@@H]2CC[C@H]1N2C(=O)N1CCc2cc(OC)c(OC)cc2C1,4%,21µM*,-19,21µM*,-17,-8
N#CC1C(C#N)C2CCC1C1C2N1c1ccccc1 (centres undefined),nt,-4%,-11,-10%,1,-1
SMILES,TDP1 block,TDP1 cell noCPT,CtBP-E1A blk,DT40 TDP1 CPT,IL1B secr inh,Six1-Eya2 blk
CN(C)C1C(=O)C(C(N)=O)=C(O)[C@@]2(O)C(=O)C3=C(O)c4c(O)cccc4[C@](C)(O)C3C(O)C12 (some centres undefined),nt,-26%,nt,-18%,nt,nt
CN1CCN2c3ccccc3CC3(C(=O)N(C)C(=O)N(C)C3=O)C2C1 (centres undefined),0%,-4%,1,-1%,4,-11
CC(C)[C@]1(O)[C@@H](OC(=O)c2ccc[nH]2)[C@@]2(O)[C@@]3(C)C[C@]4(O)O[C@@]5([C@H](O)[C@@H](C)CC[C@]35O)[C@@]2(O)C41C,8%,?,nt,-12%,nt,nt
Nc1ccc(S(=O)(=O)N2CC3CC(C2)c2cccc(=O)n2C3)cc1 (centres undefined),0%,-11%,-1,-6%,7,-6
CCC[N+]12CCC(CC1)C(=C(c1ccccc1)c1ccccc1)C2,5%,21µM*,-20,15µM*,i,1
C[C@]12CCC3C(CC[C@H]4C[C@@H](O)CC[C@]34C)[C@@H]1CCC2=O (some centres undefined),5%,30µM*,nt,27µM*,nt,nt
COc1cc(C)c(CNCCc2c[nH]c3ccccc23)cc1C,nt,7.3µM*,nt,8.2µM*,-72*,?
Cc1nc2cc(C(F)(F)F)ccc2n1C1CCN(Cc2nnnn2CCc2ccccc2)CC1,5%,13µM*,7,18µM*,?,3
CN1C(=O)CCS(=O)(=O)C1c1ccc(Cl)cc1 (centres undefined),10%[56.1 µM],0%,nt,9%,nt,nt
COc1c(O)c2c(=O)cc(OC)c3c4c(OC)cc(=O)c5c(O)c(OC)c(C[C@@H](C)OC(=O)c6ccccc6)c(c(c1C[C@@H](C)OC(=O)Oc1ccc(O)cc1)c23)c54,18%,?,nt,?,nt,nt
COc1ccc2c3c1OC1C(O)C=CC4C(C2)[N+](C)(C)CCC341 (centres undefined),nt,-16%,nt,0%,8,0
COc1ccc(C(=O)C2CCCN(Cc3cnc(C)s3)C2)cc1OC (centres undefined),nt,-23%,0,7%,0,-3
O=C(c1ccccc1F)N1CCC2(CC1)OCCO2,nt,-7%,13,-13%,39,16
O=C(C[N+]12CCC(CC1)C(C(O)(c1ccccc1)c1ccccc1)C2)c1ccc(Br)cc1 (centres undefined),5%,7.3µM*,nt,15µM*,-59*,-2
Cc1ccc(N)cc1Cl,8%,9%,nt,19%,21,0
COc1ccc(N2C(=O)/C(=C/c3ccc(N(C)C)o3)C(=O)NC2=S)cc1,nt,-5%,34,-18%,-2,22
